Data: PubChem BioAssay
The source made the active and inactive calls.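 Rule for the calls: active = compound raises insulin release from rat beta cells at 5 mM glucose, no numeric limit stated; inactive = the rest.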 Peptide text beside a SMILES is read from it.

Experiment: stimulators of insulin release from INS-1E, primary screen, cell-based, 5 mM glucose, NPC library (AID 1117329); note: reference of the scale not given here
Conditions: rat INS-1E insulin secretion, at 10 µM, hits give high values

Compound	insulin secretion stimulation
O=C(Nc1ccc([N+](=O)[O-])cc1Cl)c1cc(Cl)ccc1O	-1.7% (inactive)
CNC[C@H](O)c1cccc(O)c1	0% (inactive)
O=NN(CCCl)C(=O)NCCCl	-0.1% (inactive)
COc1ccnc(CS(=O)c2nc3ccc(OC(F)F)cc3[nH]2)c1OC (stereo not drawn)	1.2% (inactive)
COc1ccc2cc3[n+](cc2c1OC)CCc1cc2c(cc1-3)OCO2	1.05% (inactive)
CN(Cc1cc(Br)cc(Br)c1N)C1CCCCC1	6.9% (inactive)
O=C(NC(Cc1cc(=O)[nH]c2ccccc12)C(=O)O)c1ccc(Cl)cc1 (stereo not drawn)	2.6% (inactive)
NC(=O)NO	0% (inactive)
Cc1ccc(S(=O)(=O)NC(=O)NN2CC3CCCC3C2)cc1 (stereo not drawn)	42.6% (active)
OC[C@H]1O[C@@H](O[C@@H]2[C@@H](CO)O[C@](O)(CO)[C@H]2O)[C@H](O)[C@@H](O)[C@H]1O	0.5% (inactive)
NNc1nncc2ccccc12	-1.2% (inactive)
CCOC(=O)C(C)(C)Oc1ccc(Cl)cc1	-0.8% (inactive)
CC(=O)Oc1ccccc1C(=O)O	0.1% (inactive)
NC(=O)c1ncn([C@@H]2O[C@H](CO)[C@@H](O)[C@H]2O)n1	0% (inactive)
CN(C)c1ccc(C(=C2C=CC(=[N+](C)C)C=C2)c2ccc(N(C)C)cc2)cc1	-0.2% (inactive)
Cn1cnc2c1c(=O)[nH]c(=O)n2C	2.3% (inactive)
COc1ccc(CCN(C)CCCC(C#N)(c2ccc(OC)c(OC)c2)C(C)C)cc1OC (stereo not drawn)	6.3% (inactive)
O=c1oc2c(O)c(O)cc3c(=O)oc4c(O)c(O)cc1c4c23	-0.1% (inactive)
CN(C)CCc1c[nH]c2ccc(CS(=O)(=O)N3CCCC3)cc12	2.7% (inactive)

Compound	insulin secretion stimulation
COc1cc([C@H]2Oc3cc([C@H]4Oc5cc(O)cc(O)c5C(=O)[C@@H]4O)ccc3O[C@@H]2CO)ccc1O	1.8% (inactive)
C/C=C(/C(=C/C)c1ccc(O)cc1)c1ccc(O)cc1	-1.9% (inactive)
O=C(O)c1cn(-c2ccc(F)cc2)c2cc(N3CCNCC3)c(F)cc2c1=O	0.8% (inactive)
CN1C(C(=O)Nc2ccccn2)=C(O)c2sccc2S1(=O)=O	1.6% (inactive)
COC(=O)Nc1nc2ccc(S(=O)c3ccccc3)cc2[nH]1 (stereo not drawn)	-2.4% (inactive)
NCC1CCC(C(=O)O)CC1 (stereo not drawn)	-1.6% (inactive)
NC(CO)C(=O)NNCc1ccc(O)c(O)c1O (stereo not drawn)	2.2% (inactive)
Nc1nc(=S)c2[nH]cnc2[nH]1	-2% (inactive)
O=c1c(-c2ccc(O)cc2)coc2cc(O)cc(O)c12	0.8% (inactive)
CC1(C)NC(=O)N(c2ccc([N+](=O)[O-])c(C(F)(F)F)c2)C1=O	0.7% (inactive)
C1CCC(C(CC2CCCCN2)C2CCCCC2)CC1 (stereo not drawn)	7.6% (inactive)
N[C@@H](Cc1ccc(O)c(O)c1)C(=O)O	2.9% (inactive)
Cc1oncc1C(=O)Nc1ccc(C(F)(F)F)cc1	-1.5% (inactive)
NS(=O)(=O)c1cc2c(cc1Cl)NC(C(Cl)Cl)NS2(=O)=O (stereo not drawn)	1.15% (inactive)
CCCOc1ccc2nc(NC(=O)OC)[nH]c2c1	1.2% (inactive)
Cc1cc(C2CCCCC2)n(O)c(=O)c1	0.4% (inactive)
COC(=O)[C@H](Cc1ccccc1)NC(=O)[C@@H](N)CC(=O)O (H-Asp-Phe-OMe)	2.8% (inactive)
CC1=CC(=O)c2ccccc2C1=O	-1.3% (inactive)
CCOC(=O)C1=C[C@]2(CC)CCCN3CCc4c(n1c1ccccc41)[C@@H]32	-1.7% (inactive)
